The list is not random: actives were taken first. Their share in the collection is about 4.3%.
GLP-1R agonist – GLP-1 receptor (human) agonism. HEK293 GLP-1R CRE-luciferase, luminescence, 4-6 h; cells express a hypersensitive GLP-1R form. P43220. hit rate 0.007% among 380,000. Potency, µM (highest dose often 45.6 µM), inactives show at the top dose activation, hits mostly activators; further: potency means the concentration at half of the fitted maximal effect; % of control where 0% means no effect
Target sequence (P43220 whole entry, looked up): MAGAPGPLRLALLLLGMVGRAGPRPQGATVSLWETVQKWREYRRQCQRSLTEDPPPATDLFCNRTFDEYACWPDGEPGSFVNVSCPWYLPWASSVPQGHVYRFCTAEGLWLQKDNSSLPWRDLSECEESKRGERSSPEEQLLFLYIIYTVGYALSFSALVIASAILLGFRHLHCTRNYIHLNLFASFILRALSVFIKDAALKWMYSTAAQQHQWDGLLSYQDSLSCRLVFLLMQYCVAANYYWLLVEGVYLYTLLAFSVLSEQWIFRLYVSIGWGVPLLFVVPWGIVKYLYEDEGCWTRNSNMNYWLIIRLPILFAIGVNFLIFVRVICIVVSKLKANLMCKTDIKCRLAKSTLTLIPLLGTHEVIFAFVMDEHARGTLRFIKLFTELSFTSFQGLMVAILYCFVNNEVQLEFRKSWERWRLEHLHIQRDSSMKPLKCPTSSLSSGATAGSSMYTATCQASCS
D3 ag – activates the human D3 dopamine receptor. hit rate 0.58% among 410,000. P35462. D3R DiscoveRx beta-arrestin cells, luminescence, 90 min. max activation, %; in the data active means max activation above about 30%; further: 0% is about no effect
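Agonist mode: compounds and dopamine controls were applied to plated cells for 90 min at 37 degrees C after an overnight attachment at 1500 cells/well. Luminescent read-out followed 30 - 60 minutes at room temperature with DiscoveRx detection reagent.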
GLP-1R inv ag – inverse agonists of human GLP-1 receptor; P43220; HEK293 GLP-1R CRE-luciferase, luminescence, 24 h; GLP-1R form is constitutively active; Potency, µM (series often up to 38.3 µM), without a hit: at the highest dose activity change, negative = inhibition, hits mostly inhibitors; hit rate 1.6% among 410,000; AID 624417; further: potency means the concentration at half of the fitted maximal effect; on the % scale 0 is the no-effect control and ±100 the full control effect; nearly all actives have a fitted effect of over 55% in size
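GLP-1R inverse agonism mode: basal reporter luminescence in engineered HEK293 cells measured after one day of compound exposure at 37 deg C, with a 12 min room-temperature detection step.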
D3 antag – blocks the human D3 dopamine receptor; D3R cells, DiscoveRx beta-arrestin luminescence, antagonist mode; hits give low values; hit rate 2.5% among 360,000; P35462; max response, negative = inhibition, %; in the data active means max response below about -50%; inconclusive means no clear call, values can overlap the other calls; further: on the % scale 0 is the no-effect control and ±100 the full control effect
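Cells expressing the human receptor were seeded at 1500 cells/well, incubated overnight at 37 degrees C in 5% CO2, then exposed to library compounds with dopamine controls for 90 minutes at 37 degrees C before luminescent detection.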
An asterisk follows results filed as active; [ ] = another dose, or the depositor's remark. Unless noted, the call rests on the fitted dose curve; in most records, active means well fitted curve in the direction sought with a large enough effect; inconclusive means small, poorly fitted or top-dose-only effect, or another doubt; inactive means no such curve, though single readings can be large; an effect the other way counts as inactive or inconclusive.

c1ccc2c(c1)nc(N1CCCCCC1)c1nncn12 was read as GLP-1R agonist 33%, D3 ag -2, GLP-1R inv ag 3% and D3 antag -27.
Screening COc1ccc(CC(=O)NC(c2ccccc2)c2ccc(C)cc2)c(OC)c1 (configuration not stated) returned GLP-1R agonist 20%, D3 ag 17, GLP-1R inv ag 8.9µM* and D3 antag 6.
O=C(c1ccncc1)N1N=C(c2ccc(Br)cc2)CC1c1ccccc1O (configuration not stated) was read as GLP-1R agonist 7%, D3 ag -4, GLP-1R inv ag inconclusive and D3 antag -19.
COC(C[C@H]1O[C@@H]1C(=O)COCc1ccccc1)OC was read as GLP-1R agonist -5%, D3 ag 32*, GLP-1R inv ag 16% and D3 antag -5.
Screening COc1ccc(NC(=O)Nc2c[nH]c(=O)[nH]c2=O)c(OC)c1 returned D3 ag -3 and GLP-1R inv ag -5%.
Screening Cc1cncn1CCc1nc2c3ccccc3nc(SCC(=O)Nc3ccccc3F)n2n1 returned D3 ag 4 and GLP-1R inv ag -14%.
For CCCn1nc([N+](=O)[O-])c(C(C#N)c2nc3ccccc3o2)c(Cl)c1=O (configuration not stated) the results were GLP-1R agonist -17%, D3 ag -6, GLP-1R inv ag inconclusive and D3 antag -61*.
Screening CS(=O)(=O)N(CC(=O)NCCSCc1c(F)cccc1Cl)c1ccc2c(c1)OCO2 returned GLP-1R agonist 8%, D3 ag 3, GLP-1R inv ag 0% and D3 antag 0.
For COc1ccc(S(=O)(=O)N(CC(=O)NCc2ccc(C)cc2)c2ccc(Cl)cc2)cc1 the results were GLP-1R agonist -1%, D3 ag 7 and GLP-1R inv ag 15%.
Screening NC(=O)CC(NC(=O)Cc1cccc2ccccc12)c1ccc(NCc2ccc(F)cc2)c([N+](=O)[O-])c1 (configuration not stated) returned GLP-1R agonist 0%, D3 ag -35, GLP-1R inv ag 1% and D3 antag -60*.
CC[C@@H](C)[C@H](NC(=O)OC(C)(C)C)c1nnc(S(=O)(=O)Cc2cc(C)ccc2C)o1 was read as GLP-1R agonist -24%, D3 ag -8, GLP-1R inv ag inconclusive and D3 antag -79*.
Screening COc1ccc(NC(=O)CSc2nc(-c3ccccc3)[nH]c2-c2ccccc2)cc1OC returned D3 ag -2 and GLP-1R inv ag inconclusive.
For Cc1cc(N/N=C/c2ccc(O)cc2O)nc(-c2ccccc2O)n1 the results were GLP-1R agonist -19%, D3 ag 16, GLP-1R inv ag inconclusive and D3 antag 54.
CC(=O)Oc1c(Cl)cc(Cl)cc1/C=C/c1ccc2ccccc2n1 was read as GLP-1R agonist 11%, D3 ag 39*, GLP-1R inv ag -9% and D3 antag 39.
For Oc1ccc(/C=C/c2ccc3ccccc3n2)cc1 the results were GLP-1R agonist 20%, D3 ag -1, GLP-1R inv ag inconclusive and D3 antag 5.
`O=C(CSc1nc2c([nH]c3ccccc32)c(=O)n1-c1ccc(F)cc1)N1CCCCCC1` gave GLP-1R agonist 1%, D3 ag 33* and GLP-1R inv ag 9%.
For CCCN(Cc1cccs1)C(=O)Nc1cc(Cl)c(OC)cc1OC the results were D3 ag 7 and GLP-1R inv ag -32%.
Screening CC(C)(C)c1nnc(N/N=C/c2cc(Br)ccc2O)n(N)c1=O returned GLP-1R agonist -18%, D3 ag 57*, GLP-1R inv ag 3.5µM* and D3 antag 90.
For COc1ccc(N(C(=O)/C=C\C(=O)Nc2ccc(Cl)cc2)C(C(=O)NCc2ccco2)c2ccc(C)cc2)cc1 (configuration not stated) the results were D3 ag 1 and GLP-1R inv ag inconclusive.
Screening O=C(CCCN1CCC(c2ccccc2)C1)c1ccc2c(c1)OCCO2 (configuration not stated) returned GLP-1R agonist -2%, D3 ag -33, GLP-1R inv ag -25% and D3 antag -82*.
`Cc1nc2scc(C)n2c(=O)c1S(=O)(=O)Nc1ccc(F)cc1` gave GLP-1R agonist 9%, D3 ag 7, GLP-1R inv ag 3% and D3 antag -14.
Screening CC1CCCN(S(=O)(=O)c2ccc(NC(=O)CN3CCCCC3)cc2)C1 (configuration not stated) returned GLP-1R agonist 18%, D3 ag -13, GLP-1R inv ag 22µM* and D3 antag -14.
Screening Cn1c(SCC(=O)NNC(=O)Cc2ccccc2)nnc1-c1ccccc1 returned GLP-1R agonist -9%, D3 ag -2, GLP-1R inv ag 0% and D3 antag 3.
Screening Cc1[nH]c2ccccc2c1/C=N/Nc1ccc([N+](=O)[O-])cc1 returned GLP-1R agonist 4%, D3 ag -16, GLP-1R inv ag 2.8µM* and D3 antag inconclusive.
Screening Cc1c(C(=O)NC2CCN(Cc3ccccc3)C2)oc2ccc(Br)cc12 (configuration not stated) returned GLP-1R agonist 4%, D3 ag -20, GLP-1R inv ag inconclusive and D3 antag -59*.
For CCCCCOC(=O)c1ccc(OC(=O)c2cncc(Br)c2)cc1 the results were GLP-1R agonist 0%, D3 ag -1, GLP-1R inv ag 8% and D3 antag -74*.
Screening O=C(Nc1ccccc1C(=O)O)c1ccc(NC(=O)C2CCCO2)cc1 (configuration not stated) returned GLP-1R agonist 1%, D3 ag -2, GLP-1R inv ag 2% and D3 antag 9.
For COc1ccc(Br)cc1/C(C)=N/NC1=NCCN1 the results were GLP-1R agonist -5%, D3 ag -20, GLP-1R inv ag 0% and D3 antag -52*.
`CCC(C)(C)C1CCC2(CC1)NC(=O)N(CC(=O)N(C)Cc1ccc(OC(F)F)cc1)C2=O` (configuration not stated) gave GLP-1R agonist 14%, D3 ag 6, GLP-1R inv ag 1.4µM* and D3 antag -11.
COc1cc(C(=O)NCc2nc(-c3ccc(Cl)cc3)no2)cc(OC)c1OC was read as D3 ag 8 and GLP-1R inv ag -1%.
Screening Cc1nn(-c2cc(N3CCCC3)ccc2[N+](=O)[O-])c(=O)c2ccccc12 returned GLP-1R agonist -9%, D3 ag -1, GLP-1R inv ag -15% and D3 antag -59*.
`COc1ccc2nc3sc(C(=O)NCCCN4CCc5ccccc5C4)cc3cc2c1` gave GLP-1R agonist 6%, D3 ag -24, GLP-1R inv ag inconclusive and D3 antag -88*.
CC1Cc2ccccc2N1C(=O)Cn1nnc(-c2ccccc2NC(=O)C2CCC2)n1 (configuration not stated) was read as GLP-1R agonist -4%, D3 ag 9, GLP-1R inv ag inconclusive and D3 antag -98*.
CC(C)(C)c1csc(NC(=O)c2ccc(Cl)s2)n1 was read as GLP-1R agonist -2%, D3 ag 0, GLP-1R inv ag 2.8µM* and D3 antag 5.
CCC(CC)NC(=O)CON=C1c2ccccc2-c2ccccc21 was read as GLP-1R agonist 14%, D3 ag -1, GLP-1R inv ag 8.9µM* and D3 antag -4.

Assay outcomes from PubChem.
